From PubChem BioAssay (NCI)
This is part of a sample that, as a whole, favours compounds with a hit. Of some 79,000 tested, about 15% had one in any assay. Cut-off read from the data, not from the text of the source: active = growth inhibition above about 70%; inactive = the rest.

How the values were obtained:
[1] = NCI Yeast Anticancer Drug Screen. Data for the rad50 strain (AID 155);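 note: 0% = growth of vehicle-only cultures of the same strain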; settings: S. cerevisiae rad50 strain growth inhibition; at 50.0 µM; hits give high values
How it was run: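 Cells are treated with compound, grown, and their growth is then scored against vehicle-only cultures of the same repair-deficient yeast strain.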

[2] = NCI Yeast Anticancer Drug Screen. Data for the mec2-1 strain (AID 157); settings: S. cerevisiae mec2-1 strain, at 50.0 µM, hits give high values
How it was run: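 Readout is yeast growth inhibition, normalised to vehicle-treated controls, in the mec2-1 strain exposed to compound.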

[3] = NCI Yeast Anticancer Drug Screen. Data for the sgs1 mgt1 strain (AID 161);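 note: 0% = growth of cultures given vehicle only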; settings: S. cerevisiae sgs1 mgt1 strain, at 50.0 µM, hits give high values
How it was run: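 Compounds are added to genetically altered yeast, and growth is compared with cultures given vehicle alone to give percent inhibition.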

[4] = NCI Yeast Anticancer Drug Screen. Data for the cln2 rad14 strain (AID 165);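 note: 0% = growth equal to vehicle treated cultures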; settings: S. cerevisiae cln2 rad14 strain, at 50.0 µM, hits give high values
How it was run: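 Relative to vehicle controls, growth inhibition of compound-treated cln2 rad14 yeast was recorded.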

[5] = NCI Yeast Anticancer Drug Screen. Data for the bub3 strain (AID 167); settings: S. cerevisiae bub3 mutant strain, at 50.0 µM, hits give high values
How it was run: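 Part of a panel of yeast mutants defective in DNA damage repair or cell cycle regulation. Each strain is grown with compound, and inhibition is calculated relative to solvent-treated cultures.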

[6] = NCI Yeast Anticancer Drug Screen. Data for the mlh1 rad18 strain (AID 175); settings: S. cerevisiae mlh1 rad18 strain growth inhibition; at 50.0 µM; hits give high values
How it was run: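 Test agents were incubated with a yeast strain of defined genotype (DNA damage repair defect). Inhibition of growth was derived by comparison with vehicle-exposed cultures.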

Measured: growth inhibition

O=S(=O)(O)CC(O)CSSCC(O)CS(=O)(=O)O (stereo unspecified)
inactive: [1] 33.2% | [2] -3.55% | [3] 8.25% | [4] -4.05% | [5] 1.4% | [6] -9.1%

COCCNC(=O)/C=C\C(=O)O
inactive: [1] 3.35% | [2] -3.55% | [3] -2.95% | [4] -49.4% | [5] 12.2% | [6] -3.8%

COc1cc(C2OCCO2)ccc1O
inactive: [1] 12.8% | [2] 7.05% | [3] -0.35% | [4] 39% | [5] 5.05% | [6] -11%

[CH3][Ge]([CH3])([CH3])/[C](=[C](\c1ccccc1)[Ge]([CH3])([CH3])[CH3])c1ccccc1
inactive: [1] 39.6% | [2] -3.5% | [3] 10% | [4] 9.6% | [5] -1.5% | [6] 9.65%

CN(Cc1ccccc1)N=NCc1ccccc1
inactive: [1] 15.8% | [2] -15.8% | [3] -20.4% | [4] 3.35% | [5] 3.65% | [6] -9.7%

O=c1cc(-c2ccccc2)nc(/C=C(\O)c2ccncc2)n1-c1ccccc1
inactive: [1] -4.25% | [2] -18.9% | [3] 0.4% | [4] 10.1% | [5] 15.5% | [6] -8.15%

Cc1cc([N+](=O)[O-])ccn1
inactive: [1] -15.2% | [2] 1.1% | [3] -18.1% | [4] -4.5% | [5] -6.15% | [6] -9.9%

CC(=O)Nc1nc(C)c(CC/C=C/c2ccc([N+](=O)[O-])cc2)c(Cl)n1
inactive: [1] 8.9% | [2] 32.9% | [3] 38% | [4] -6.35% | [5] 27.2% | [6] 53%

OC1CCCN(Cc2ccccc2)C1 (stereo unspecified)
inactive: [1] 9.3% | [2] -15.7% | [3] 8.55% | [4] 4.5% | [5] 11.3% | [6] 7.35%

O=C(O)CCc1coc2ccc(O)cc12
inactive: [1] -0.45% | [2] 10.1% | [3] 8.4% | [4] -20.6% | [5] -6.1% | [6] 14.2%

N=C(N)C(N=Nc1ccccc1)C(=N)N (stereo unspecified)
inactive: [1] -25.4% | [2] -7.45% | [3] -22.1% | [4] -33.5% | [5] -25.5% | [6] -16%

Cc1ccc2c(c1)C=C/C(=C/c1cc[n+](C)c3ccccc13)N2C
inactive: [1] -7.95% | [2] -22.2% | [3] 13.3% | [4] -1.05% | [5] -5.8% | [6] 1.55%

NC(Cc1ccsc1)C(=O)O (stereo unspecified)
inactive: [1] 0.15% | [2] 10.7% | [3] -22.7% | [4] -45.2% | [5] 20.5% | [6] -30.8%

c1ccc(B2O[C@H]3CCCC[C@@H]3O2)cc1
inactive: [1] 2.15% | [2] 13.9% | [3] -1.3% | [4] 12.8% | [5] 1.25% | [6] 21.4%

CC1(C)Oc2ccc3c(=O)c(-c4ccccc4)c(-c4ccccc4)oc3c2C1C(=O)O (stereo unspecified)
inactive: [1] 12.5% | [2] -1.35% | [3] -17.6% | [4] 12.8% | [5] 0.25% | [6] 10.8%

COc1ccc(-c2c(O)c3cccc(-c4ccccc4)c3oc2=O)cc1
inactive: [1] 2.7% | [2] 6.7% | [3] -2.9% | [4] 2.95% | [5] 15% | [6] 7.5%

O=c1[nH]ncc2ccccc12
inactive: [1] -3.1% | [2] -16.2% | [3] -3.95% | [4] -53.5% | [5] -4.75% | [6] -2.45%

Clc1nc(N2CCOCC2)nc(N2CCOCC2)n1
inactive: [1] -9.5% | [2] -21.1% | [3] -3.2% | [4] -32.1% | [5] 7.7% | [6] -5.65%

COC(=O)c1nc(=S)[nH]c(C(=O)OC)c1C(=O)c1ccccc1
inactive: [1] -25.9% | [2] -12.9% | [3] -27.4% | [4] 36% | [5] -25.4% | [6] -16.4%

CCOC(=O)/C(C#N)=C/NC(N)=O
inactive: [1] -2.55% | [2] 3.05% | [3] -10.1% | [4] -10% | [5] 1.95% | [6] -12.6%

COc1cc2c(-c3cc(OC)c(OC)c(OC)c3)cc(C)[n+](C)c2cc1OC
inactive: [1] 6.25% | [2] -9.2% | [3] -2.3% | [4] -15% | [5] -13.3% | [6] 1.8%

CC(=O)c1cccc(OC(=O)c2ccccc2)c1
inactive: [1] 23.5% | [2] 8.3% | [3] 35% | [4] 10.7% | [5] 45.1% | [6] 30.8%

CCCCCCCCCCCC(=O)CC(=O)c1c(O)cccc1O
inactive: [1] 1.35% | [2] -11.6% | [3] 6.45% | [4] 0.1% | [5] 20.7% | [6] -12.2%

Cn1c(N)c2c(=O)n(C)c3c(c2c(C#N)c1=O)CCSc1ccccc1-3
inactive: [1] -4.4% | [2] -6.35% | [3] 0.25% | [4] -36.5% | [5] -5.2% | [6] -1.9%

Cc1ccc(OCc2ccccc2)n[n+]1[O-]
inactive: [1] -20.6% | [2] -16.8% | [3] -10.8% | [4] -9.85% | [5] -9.7% | [6] -3%

CC1=CC(=O)/C(=C\c2ccc3c(c2)OCO3)C(C)(C)C1
inactive: [1] -23.1% | [2] -8.45% | [3] 4.5% | [4] -19.4% | [5] 52.3% | [6] -1.5%

Cc1ccc2nc(C)cc(N=[N+]=[N-])c2c1
inactive: [1] -35.6% | [2] -21.8% | [3] -17.1% | [4] -58.9% | [5] -2.2% | [6] -11.5%

CCCCCCCCCCCCCCCCCCCCCCCCC(O)C(=O)O (stereo unspecified) (tested in a mixture with another compound)
inactive: [1] -33% | [2] -31.4% | [3] -2.4% | [4] -23.2% | [5] 7.7% | [6] -0.45%

CC(=O)COc1ccccc1
inactive: [1] -2.7% | [2] -10.5% | [3] 7.75% | [4] 6.45% | [5] -6.85% | [6] 15.4%

COc1ccc(Cc2cc(OC)c(OC)c(OC)c2)cc1
inactive: [1] 13.2% | [2] -0.3% | [3] 7.7% | [4] 0% | [5] 31.8% | [6] -27.6%

Cc1ccc(C(C#N)c2ccc(N)cc2)cc1 (stereo unspecified)
inactive: [1] 21.9% | [2] -21.3% | [3] 29.9% | [4] 17.1% | [5] 20.2% | [6] 32.5%

CC(=O)NC(CCCCNC(=O)OCc1ccccc1)C(=O)O (stereo unspecified)
inactive: [1] -22.9% | [2] -12.9% | [3] -22.6% | [4] 11.9% | [5] -12.8% | [6] -32.8%

CCC(CC)C(=O)OCCc1ccccc1
inactive: [1] 5% | [2] 3.05% | [3] -2.35% | [4] -6.3% | [5] 9.9% | [6] 0.75%

O=C(O)Cc1cc(=O)[nH]n(-c2ccccc2)c1=O
inactive: [1] 14.2% | [2] 8.6% | [3] -1.3% | [4] 10% | [5] -4.65% | [6] 13.8%

CC(O)CC(=O)c1ccc(O)cc1 (stereo unspecified)
inactive: [1] -42% | [2] -41% | [3] -30.2% | [4] 1.7% | [5] -49.5% | [6] -41.3%

CC1C[C@]2(C)C(=NCCN)Nc3ccccc3[C@@H]2N(C)c2ccccc21 (stereo partly specified)
inactive: [1] -14.4% | [2] -25.6% | [3] -10.8% | [4] -28.6% | [5] -13.2% | [6] 13.3%

Cc1c(Cl)cccc1NC(=O)Oc1ccccc1Cc1ccccc1
inactive: [1] -0.8% | [2] 43.1% | [3] 40% | [4] -2.7% | [5] 67.5% | [6] 52.2%

O=P(c1ccccc1)(c1ccccc1)C(O)c1ccncc1 (stereo unspecified)
inactive: [1] 1.8% | [2] -17.2% | [3] -0.15% | [4] 10.9% | [5] -23% | [6] -10.9%

CSC(=NC(=O)c1c(Cl)cccc1Cl)SC
inactive: [1] 21.8% | [2] 14.2% | [3] 40.2% | [4] 11.3% | [5] 42.4% | [6] 31.9%

c1ccc2c(c1)C(=Nc1ccc(N=C3c4ccccc4-c4ccccc43)cc1)c1ccccc1-2
inactive: [1] 1.8% | [2] -0.55% | [3] -5.7% | [4] -1% | [5] -27.4% | [6] -20.6%

CCCCCCCCCCCCCCCCCC(=O)OCC(O)CO (stereo unspecified)
inactive: [1] -2.85% | [2] -16.8% | [3] 2.85% | [4] 7.2% | [5] -0.45% | [6] 7%
